Laboratory results from PubChem BioAssay (NCATS).
A number with no mark means an inactive call. Results filed as inconclusive are left out. Entries that show only a call come without a potency. The source made the active and inactive calls. Unless noted, calls follow the shape of the dose curve; as a rule, active = well fitted curve in the direction sought with a large enough effect; inconclusive = small, poorly fitted or top-dose-only effect, or another doubt; inactive = no such curve, though single readings can be large; an effect the other way counts as inactive or inconclusive.

Tests used:
[1] = target: Lysosomal acid glucosylceramidase (Homo sapiens) (UniProt P04062); assay: Glucocerebrosidase-p2 (AID 348; in the data active = potency below about 10 µM; also: potency is read from the fitted curve at half-maximal effect); settings: purified GBA, blue fluorogenic substrate, 40 min
Summary of the method: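 Normal human glucocerebrosidase (0.2 nM) with blue fluorogenic substrate (80 uM final) in citrate/phosphate pH 5.9 with 10mM sodium taurocholate, 0.01% tween-20; 40 min RT, NaOH/glycine stop; fluorescence Ex 365/Em 440; AC50 from a titration from 0.6 nM upwards.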

[2] = target: Glucocorticoid receptor (Homo sapiens) (UniProt P04150); assay: GR-GFP Redistribution (AID 450;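 active = compounds whose dose series gives a full or clear partial fitted curve of increased nuclear translocation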; also: potency is read from the fitted curve at half-maximal effect); settings: U2OS GR-GFP nuclear translocation, laser cytometry, 2 h
[3] = target: Glucocorticoid receptor (Homo sapiens) (UniProt P04150); assay: GR-EFC Redistribution (AID 451; calls by dose curve; also: potency is read from the fitted curve at half-maximal effect); settings: CHO-K1 GR-EFC translocation, beta-gal luminescence, 2 h
Summary of the method: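 CHO-K1 cells expressing nuclear EA and GR-ED fragments of b-gal; compounds titrated up to 46 uM final, 2 h at 37 C. GR nuclear translocation read as complemented b-gal luminescence after 1 h RT detection.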

[4] = target: Mitogen-activated protein kinase 10 (Mus musculus) (UniProt Q61831); assay: JNK3 AlphaScreen Assay (AID 530; active = well fitted curve in either direction with a large enough effect, not every such curve was filed as active;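 also: kinase came from lysate of stimulated human HepG2 cells; signal reports phosphorylation of biotinylated GST-cJun 1-79 at Ser73 with 10 µM ATP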); settings: JNK3 lysate, c-Jun phosphorylation; series mostly up to 57.1 µM
Summary of the method: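 Activity was read by AlphaScreen after JNK3-containing HepG2 lysate (cytokine pre-activated) phosphorylated biotinylated GST-cJun with 10 uM ATP at room temperature. Phospho-Ser73 cJun antibody with Protein-A acceptor beads provided detection.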

[5] = target: 3',5'-cyclic-AMP phosphodiesterase 4B (Homo sapiens) (UniProt Q07343); assay: qHTS Assay for Inhibitors of PDE-IV (AID 607; active = well fitted activation curve with a large enough effect in the main read-out, with a control signal flat, not every such curve was filed as active); settings: HEK293 ACTOne CNG channel cells, membrane potential fluorescence; series mostly up to 22.9 µM
Summary of the method: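 The readout is membrane depolarisation from a cAMP-sensing CNG channel, detected with a potential dye at ex 535/em 590. Cells were HEK293-derived (endogenous PDE-IV) at 1000 cells/well, titrated up to 22.9 uM final.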

[6] = target: Dual specificity protein kinase CLK4 (Homo sapiens) (UniProt Q9HAZ1); assay: qHTS Assay for Inhibitors of CDC-like Kinase 4 (ADP-Glo Assay) (AID 1771); settings: recombinant CLK4, ADP-Glo luminescence; series mostly up to 80 µM; also: nearly all actives have a fitted effect of over 70% in size
Summary of the method: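 ADP production was read by ADP-Glo luminescence after residual ATP depletion, following 1 h room-temperature reaction of 25 nM Clk4, 1 uM ATP and 100 uM RS peptide with MgCl2, EGTA, DTT and Triton X-100.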

[7] = target: Ubiquitin carboxyl-terminal hydrolase 1 (Homo sapiens) (UniProt O94782); assay: Inhibitors of USP1/UAF1: Pilot qHTS (AID 504865); settings: purified USP1/UAF1, Ub-rhodamine cleavage fluorescence; series mostly up to 54.9 µM; also: nearly all actives have a fitted effect of over 35% in size; also: potency is read from the fitted curve at half-maximal effect;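 as to activity change, negative = inhibition: rhodamine fluorescence freed from ubiquitin-rhodamine substrate followed over time; top concentration of the series differs between compounds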
Summary of the method: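 USP1/UAF1 complex (1nM) preincubated with compound 15 min at room temperature, then Ub-Rho substrate (150nM final) added. Fluorescence read kinetically at 480/540 nm, 6 reads every 60 seconds. Buffer: 50mM HEPES pH 7.8, 0.5mM EDTA, 0.1 mg/ml BSA, 1mM TCEP, 0.01% Tween-20.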

[8] = Primary qHTS for small molecule stabilizers of the endoplasmic reticulum resident proteome: Secreted ER Calcium Modulated Protein (SERCaMP) assay (AID 1508630); settings: SH-SY5Y GLuc-SERCaMP (Gaussia luciferase released on ER calcium loss) secretion, thapsigargin, luminescence; series mostly up to 38.4 µM
Summary of the method: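 The SH-SY5Y reporter protocol was run at 3 concentrations up to 38.3 uM (primary) or 11 concentrations (follow-up): 16 h compound, 100 nM thapsigargin for 4 h, then extracellular luciferase luminescence.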

[9] = target: Rap guanine nucleotide exchange factor 3 (Homo sapiens) (UniProt O95398); assay: Confirmatory qHTS for antagonist of cAMP-regulated guanine nucleotide exchange factor 3 (EPAC1) (AID 1645880); settings: EPAC1 Rap1B-BODIPY-GDP exchange, fluorescence; series mostly up to 115 µM; also: nearly all actives have a fitted effect of over 55% in size
Summary of the method: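 Released BODIPY-GDP fluoresces less than Rap1-bound BODIPY-GDP; the signal is followed at 480/540 nm at 5-min intervals over 30 min, after 5 min at room temperature. Reactions contain 100 nM EPAC1, 250 nM RAP1B-BODIPY-GDP and 50 uM GDP; results are normalized to ATA and DMSO.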

[10] = target: Rap guanine nucleotide exchange factor 3 (Homo sapiens) (UniProt O95398); assay: Confirmatory qHTS for agonist of cAMP-regulated guanine nucleotide exchange factor 3 (EPAC1) (AID 1645881); settings: EPAC1 Rap1B BODIPY-GDP exchange fluorescence; series mostly up to 154 µM; also: nearly all actives have a fitted effect of over 75% in size; also: potency is read from the fitted curve at half-maximal effect;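 as to activation: EPAC1 catalysed release of BODIPY-GDP from Rap1B seen as fluorescence loss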
[11] = target: Rap guanine nucleotide exchange factor 4 (Homo sapiens) (UniProt Q8WZA2); assay: Confirmatory qHTS for agonist of cAMP-regulated guanine nucleotide exchange factor 4 (EPAC2) (AID 1645884); settings: EPAC2 GEF activity, Rap1B-BODIPY-GDP fluorescence; series mostly up to 154 µM;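 also: nucleotide exchange releases bodipy-GDP from Rap1 and this lowers its fluorescence; nearly all actives have a fitted effect of over 65% in size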
[12] = target: Rap guanine nucleotide exchange factor 4 (Homo sapiens) (UniProt Q8WZA2); assay: Confirmatory qHTS for antagonist of cAMP-regulated guanine nucleotide exchange factor 4 (EPAC2) (AID 1645885); settings: EPAC2 Rap1B-BODIPY-GDP exchange fluorescence, biochemical; series mostly up to 114 µM; also: nearly all actives have a fitted effect of over 25% in size; also: potency is read from the fitted curve at half-maximal effect
[13] = target: Cytochrome P450 1A2 (Homo sapiens) (UniProt P05177); assay: p450-cyp1a2 (AID 410; calls by dose curve; also: potency is read from the fitted curve at half-maximal effect); settings: recombinant CYP1A2, luciferin-ME demethylation, luminescence; series mostly up to 57 µM
Summary of the method: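 Luminescent demethylation readout: Luciferin-ME (100uM, equal to Km) turned over by 20nM CYP1A2 for 60 min at room temperature after NADPH regeneration addition, following 10 min compound preincubation. Normalization used 57 uM furafylline as full inhibition.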

[14] = AP1 Signaling Pathway (AID 357; active = well fitted curve in either direction with a large enough effect, not every such curve was filed as active;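 also: ME-180 reporter cells stimulated with EGF at its EC50 level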); settings: ME-180 AP-1-bla reporter, EGF-induced, beta-lactamase ratio, 5 h; at 7.69 µM (top of the series) unless noted
Summary of the method: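 Modulation of EGF-driven AP-1 transcription was assessed with a beta-lactamase reporter in ME-180 cells. Compound and EC50 EGF were co-incubated 5 hours at 37 °C before 2.5-hour CCF4 loading at room temperature and dual-emission reading.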

[15] = NFAT Signaling Pathway (AID 444; active = well fitted curve in either direction with a large enough effect, not every such curve was filed as active;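 also: carbachol stimulus at about its EC50 of 1 µM final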); settings: Jurkat NFAT-bla M1, carbachol, beta-lactamase ratio, 5 h; at 7.69 µM (top of the series) unless noted
Summary of the method: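 Jurkat cells with NFAT-driven β-lactamase reporter and co-expressed M1 receptor, stimulated with carbachol (final 1 uM, ~EC50), compound titration, 5 h at 37 °C. CCF4 loaded 1 h at RT; 460/530 nm ratio gave %activity and AC50.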

[16] = Stat Signaling Pathway (AID 446; active = well fitted curve in either direction with a large enough effect, not every such curve was filed as active;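 also: ME-180 cervical cancer cells given 40 pM IL-6 alongside compound; SIE-controlled beta-lactamase reporter measured as 460/530 nm FRET emission ratio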); settings: ME-180 (cervical carcinoma) SIE beta-lactamase reporter, IL-6 stimulated, 5 h; at 7.69 µM (top of the series) unless noted
Summary of the method: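 Emission at 460 and 530 nm (excitation 405 nm) reports SIE-controlled beta-lactamase in ME-180 cells. Cells received compound with 40 pM IL-6 for 5 hrs at 37 C; data scaled between 300 pM IL-6 and 125 nM JAK-inhibitor controls.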

[17] = target: Cytochrome P450 3A4 (Homo sapiens) (UniProt P08684); assay: qHTS Assay for Activators of Cytochrome P450 3A4 (AID 885); settings: recombinant CYP3A4, Luciferin-PPXE luminescence, 60 min; series mostly up to 57.1 µM; also: nearly all actives have a fitted effect of over 65% in size
Summary of the method: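 Activators are scored by enhanced luminescence from CYP3A4 conversion of luciferin-PPXE (25uM, equal to KM) to luciferin, after 60 min at RT with an NADPH-regenerating system.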

[18] = target: Dual specificity protein kinase CLK4 (Homo sapiens) (UniProt Q9HAZ1); assay: qHTS Assay for Inhibitors of CDC-like Kinase 4 (Kinase-Glo Assay) (AID 1770); settings: recombinant Clk4, Kinase-Glo ATP depletion luminescence; series mostly up to 66.7 µM; also: nearly all actives have a fitted effect of over 65% in size; also: potency is read from the fitted curve at half-maximal effect
Summary of the method: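 Recombinant human Clk4 (25 nM) phosphorylated RS repeat peptide (100 uM) with 1 uM ATP in Tris pH 7.5/MgCl2/EGTA/DTT/Triton buffer for 4.5 h at room temperature. Residual ATP was quantified by Kinase-Glo luciferase luminescence.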

[19] = target: Dual specificity protein kinase CLK4 (Homo sapiens) (UniProt Q9HAZ1); assay: qHTS Assay for Inhibitors of CDC-like Kinase 4 (ADP-FP Assay) (AID 1795); settings: Transcreener ADP fluorescence polarization; series mostly up to 50 µM; also: nearly all actives have a fitted effect of over 60% in size; also: potency is read from the fitted curve at half-maximal effect
Summary of the method: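 Recombinant human Clk4 (6.25 nM) phosphorylated RS repeat peptide (100 uM) with 1 uM ATP in Tris pH 7.5/MgCl2/EGTA/DTT/Triton buffer for one hour. ADP was quantified by Transcreener competitive fluorescence polarization against an ADP calibration curve.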

Lysosomal acid glucosylceramidase (Homo sapiens), sequence (P04062 whole entry, looked up): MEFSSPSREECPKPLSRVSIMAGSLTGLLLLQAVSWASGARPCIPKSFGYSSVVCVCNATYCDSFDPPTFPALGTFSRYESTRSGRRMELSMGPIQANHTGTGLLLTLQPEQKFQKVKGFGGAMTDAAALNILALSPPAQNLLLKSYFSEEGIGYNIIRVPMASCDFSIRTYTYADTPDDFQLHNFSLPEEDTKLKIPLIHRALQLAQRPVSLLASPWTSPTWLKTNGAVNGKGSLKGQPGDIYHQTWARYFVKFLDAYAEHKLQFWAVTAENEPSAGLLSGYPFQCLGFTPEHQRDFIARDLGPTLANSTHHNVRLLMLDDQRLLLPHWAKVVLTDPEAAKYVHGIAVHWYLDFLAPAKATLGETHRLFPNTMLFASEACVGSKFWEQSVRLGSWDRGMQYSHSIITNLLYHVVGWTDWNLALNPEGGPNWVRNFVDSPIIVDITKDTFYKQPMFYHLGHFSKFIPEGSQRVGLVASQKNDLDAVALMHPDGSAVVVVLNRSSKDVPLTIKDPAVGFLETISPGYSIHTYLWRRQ
Ubiquitin carboxyl-terminal hydrolase 1 (Homo sapiens), sequence (O94782 whole entry, looked up): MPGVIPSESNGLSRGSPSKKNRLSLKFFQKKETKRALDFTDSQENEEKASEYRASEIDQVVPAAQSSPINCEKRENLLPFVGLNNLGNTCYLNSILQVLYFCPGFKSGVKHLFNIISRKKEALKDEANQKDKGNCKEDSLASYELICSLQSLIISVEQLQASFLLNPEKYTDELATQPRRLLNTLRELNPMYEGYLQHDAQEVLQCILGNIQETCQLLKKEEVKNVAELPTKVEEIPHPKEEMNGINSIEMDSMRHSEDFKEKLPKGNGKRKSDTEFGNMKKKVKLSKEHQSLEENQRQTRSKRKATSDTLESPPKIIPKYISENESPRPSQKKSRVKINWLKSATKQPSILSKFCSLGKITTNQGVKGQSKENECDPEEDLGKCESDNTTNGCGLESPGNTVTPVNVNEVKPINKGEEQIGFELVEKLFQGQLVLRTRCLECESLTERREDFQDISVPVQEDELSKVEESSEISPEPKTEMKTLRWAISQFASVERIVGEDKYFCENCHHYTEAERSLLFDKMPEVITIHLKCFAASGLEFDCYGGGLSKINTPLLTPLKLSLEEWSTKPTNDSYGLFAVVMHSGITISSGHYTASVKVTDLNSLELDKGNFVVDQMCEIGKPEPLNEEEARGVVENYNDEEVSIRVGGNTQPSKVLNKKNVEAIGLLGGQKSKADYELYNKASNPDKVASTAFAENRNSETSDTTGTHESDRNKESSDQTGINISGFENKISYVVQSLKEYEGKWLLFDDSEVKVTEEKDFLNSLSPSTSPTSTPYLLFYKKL
Cytochrome P450 3A4 (Homo sapiens), sequence (P08684 whole entry, looked up): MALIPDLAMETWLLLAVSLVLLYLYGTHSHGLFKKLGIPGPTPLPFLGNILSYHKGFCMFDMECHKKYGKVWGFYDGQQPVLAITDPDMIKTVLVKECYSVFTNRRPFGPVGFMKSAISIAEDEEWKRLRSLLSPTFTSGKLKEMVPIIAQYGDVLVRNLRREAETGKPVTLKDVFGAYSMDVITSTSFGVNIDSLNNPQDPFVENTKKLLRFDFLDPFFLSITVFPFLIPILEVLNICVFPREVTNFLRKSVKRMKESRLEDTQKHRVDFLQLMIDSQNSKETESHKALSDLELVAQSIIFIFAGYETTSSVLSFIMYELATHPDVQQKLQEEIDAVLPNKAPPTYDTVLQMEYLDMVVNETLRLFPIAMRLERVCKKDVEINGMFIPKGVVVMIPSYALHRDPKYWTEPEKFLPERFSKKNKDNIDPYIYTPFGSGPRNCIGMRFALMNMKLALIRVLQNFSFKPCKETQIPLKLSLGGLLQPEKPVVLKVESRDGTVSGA
Rap guanine nucleotide exchange factor 3 (Homo sapiens), sequence (O95398 whole entry, looked up): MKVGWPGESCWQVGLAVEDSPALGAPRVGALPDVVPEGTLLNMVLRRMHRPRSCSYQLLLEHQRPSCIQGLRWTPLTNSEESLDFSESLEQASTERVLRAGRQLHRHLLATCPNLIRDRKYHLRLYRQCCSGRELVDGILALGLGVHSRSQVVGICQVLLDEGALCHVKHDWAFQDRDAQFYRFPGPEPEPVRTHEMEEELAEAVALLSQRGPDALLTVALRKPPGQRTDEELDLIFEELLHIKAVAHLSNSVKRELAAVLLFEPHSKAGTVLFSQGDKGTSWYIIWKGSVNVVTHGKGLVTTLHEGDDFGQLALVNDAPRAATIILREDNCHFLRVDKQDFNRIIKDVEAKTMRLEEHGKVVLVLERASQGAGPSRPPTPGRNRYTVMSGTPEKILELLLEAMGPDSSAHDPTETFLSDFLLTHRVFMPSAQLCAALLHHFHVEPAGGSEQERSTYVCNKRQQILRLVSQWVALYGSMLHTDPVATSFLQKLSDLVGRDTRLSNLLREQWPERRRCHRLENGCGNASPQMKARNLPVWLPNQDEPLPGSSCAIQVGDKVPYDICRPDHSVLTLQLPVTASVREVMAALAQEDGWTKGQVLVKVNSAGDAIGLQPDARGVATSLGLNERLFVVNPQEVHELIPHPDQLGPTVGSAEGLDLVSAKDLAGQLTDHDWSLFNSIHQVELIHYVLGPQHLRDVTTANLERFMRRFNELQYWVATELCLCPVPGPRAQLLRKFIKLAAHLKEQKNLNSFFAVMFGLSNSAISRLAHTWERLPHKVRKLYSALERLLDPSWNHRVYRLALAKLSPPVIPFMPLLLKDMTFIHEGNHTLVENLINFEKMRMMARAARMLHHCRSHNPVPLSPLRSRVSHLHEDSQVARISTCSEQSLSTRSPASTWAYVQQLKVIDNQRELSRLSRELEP
Glucocorticoid receptor (Homo sapiens), sequence (P04150 whole entry, looked up, the tested form may be a part): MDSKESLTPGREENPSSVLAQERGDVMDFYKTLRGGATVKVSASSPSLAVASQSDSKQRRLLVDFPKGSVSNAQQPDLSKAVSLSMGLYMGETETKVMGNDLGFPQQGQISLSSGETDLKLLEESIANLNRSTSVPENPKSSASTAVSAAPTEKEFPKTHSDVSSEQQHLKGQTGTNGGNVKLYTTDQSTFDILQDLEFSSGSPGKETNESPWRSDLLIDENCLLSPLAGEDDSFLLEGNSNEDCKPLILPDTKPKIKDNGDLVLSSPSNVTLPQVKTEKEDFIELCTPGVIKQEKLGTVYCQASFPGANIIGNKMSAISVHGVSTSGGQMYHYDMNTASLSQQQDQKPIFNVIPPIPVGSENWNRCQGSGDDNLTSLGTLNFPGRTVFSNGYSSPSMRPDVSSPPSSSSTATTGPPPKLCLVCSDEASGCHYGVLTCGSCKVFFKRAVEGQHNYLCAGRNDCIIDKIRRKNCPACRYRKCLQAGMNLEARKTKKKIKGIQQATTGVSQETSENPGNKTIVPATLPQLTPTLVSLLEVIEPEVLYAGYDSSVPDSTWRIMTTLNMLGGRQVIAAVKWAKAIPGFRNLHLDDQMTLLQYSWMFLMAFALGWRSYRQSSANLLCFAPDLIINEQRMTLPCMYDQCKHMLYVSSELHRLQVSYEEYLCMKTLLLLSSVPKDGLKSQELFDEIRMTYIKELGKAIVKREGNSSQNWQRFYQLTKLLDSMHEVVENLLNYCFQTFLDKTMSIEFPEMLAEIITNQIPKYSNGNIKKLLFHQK
Cytochrome P450 1A2 (Homo sapiens), sequence (P05177 whole entry, looked up): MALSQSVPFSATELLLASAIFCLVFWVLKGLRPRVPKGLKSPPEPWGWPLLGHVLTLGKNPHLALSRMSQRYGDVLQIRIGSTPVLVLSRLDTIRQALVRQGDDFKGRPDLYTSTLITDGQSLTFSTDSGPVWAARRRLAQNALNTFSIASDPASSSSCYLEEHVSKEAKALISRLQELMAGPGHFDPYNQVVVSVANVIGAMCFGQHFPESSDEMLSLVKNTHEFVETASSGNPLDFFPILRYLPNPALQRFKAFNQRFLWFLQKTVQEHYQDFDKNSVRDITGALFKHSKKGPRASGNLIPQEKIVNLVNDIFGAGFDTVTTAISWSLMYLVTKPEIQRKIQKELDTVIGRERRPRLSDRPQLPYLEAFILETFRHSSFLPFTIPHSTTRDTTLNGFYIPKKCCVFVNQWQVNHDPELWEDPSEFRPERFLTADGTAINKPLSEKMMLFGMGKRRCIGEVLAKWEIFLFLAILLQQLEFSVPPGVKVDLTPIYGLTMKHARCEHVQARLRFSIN
3',5'-cyclic-AMP phosphodiesterase 4B (Homo sapiens), sequence (Q07343 whole entry, looked up): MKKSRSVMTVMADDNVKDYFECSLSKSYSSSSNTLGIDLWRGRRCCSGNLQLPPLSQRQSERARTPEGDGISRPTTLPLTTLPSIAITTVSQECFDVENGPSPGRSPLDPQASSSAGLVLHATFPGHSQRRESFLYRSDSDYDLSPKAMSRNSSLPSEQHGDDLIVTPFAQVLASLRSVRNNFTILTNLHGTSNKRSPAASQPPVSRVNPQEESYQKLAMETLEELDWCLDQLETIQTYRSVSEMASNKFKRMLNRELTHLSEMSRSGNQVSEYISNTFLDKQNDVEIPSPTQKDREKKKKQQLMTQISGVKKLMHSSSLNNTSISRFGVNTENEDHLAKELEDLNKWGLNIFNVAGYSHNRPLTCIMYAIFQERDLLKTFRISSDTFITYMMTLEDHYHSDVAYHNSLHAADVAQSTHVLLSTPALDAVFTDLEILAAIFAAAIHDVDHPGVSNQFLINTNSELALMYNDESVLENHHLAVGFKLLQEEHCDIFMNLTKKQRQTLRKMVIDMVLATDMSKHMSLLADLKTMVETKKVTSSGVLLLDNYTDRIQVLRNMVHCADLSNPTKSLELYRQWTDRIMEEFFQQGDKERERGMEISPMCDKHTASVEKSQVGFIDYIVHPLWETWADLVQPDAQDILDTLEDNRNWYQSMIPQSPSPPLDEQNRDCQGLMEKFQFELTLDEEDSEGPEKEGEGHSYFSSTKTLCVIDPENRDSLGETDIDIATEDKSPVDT

`COc1cccc(Cn2c(=O)c(-c3ccc(F)cc3)nc3cnc(N4CCOCC4)nc32)c1` gave a Potency [1] greater than 11.4 µM, a Potency [2] greater than 9.22 µM and a Potency [3] greater than 46 µM. For the same compound, the Potency [4] was “inactive”, the Potency [5] was “inactive” and the Potency [6] was “inactive”. For the same compound, the Potency [7] was “inactive”, the outcome [8] was “inactive” and the Potency [9] was “inactive”. For the same compound, the Potency [10] was “inactive”, the Potency [11] was “inactive” and the Potency [12] was “inactive”.

With `COC(=O)C1=C(C)NC(C)=C(C(=O)OCCSc2ccccc2)[C@@H]1C` the Potency [13] was 0.794 µM (active), the Potency [2] was greater than 46 µM and the Potency [3] was greater than 46 µM. For the same compound, the outcome [8] was “inactive”, the Potency [9] was “inactive” and the Potency [10] was “inactive”.

In the case of `O=c1c(-c2cccs2)nc2cnc(Nc3ccccc3)nc2n1C[C@H]1CCCO1`, the activity change, negative = inhibition [14] is reported as -12.9%, the Potency [13] is reported as 2.51 µM (active) and the activity change, negative = inhibition [15] is reported as -16.9%. The activity, negative = inhibition [16] was 22.1%, the Potency [2] was greater than 9.22 µM and the Potency [3] was greater than 46 µM. The Potency [4] was “inactive”, the Potency [5] was “inactive” and the Potency [17] was “inactive”. For the same compound, the Potency [18] was “inactive”, the Potency [19] was “inactive” and the Potency [7] was “inactive”. For the same compound, the outcome [8] was “inactive”, the Potency [9] was “inactive” and the Potency [10] was “inactive”. The Potency [12] was “inactive”.

For `O=C(CCCCCN1C(=O)c2cccc3cccc(c23)C1=O)NO`, the outcome [8] was “inactive”.

In the case of `O=C(c1csnn1)N1CCC2(CC1)CN(c1cccc(-c3ccccc3)c1)C2`, the activity change, negative = inhibition [14] is reported as -15.1%, the Potency [13] is reported as 12.6 µM (active) and the activity change, negative = inhibition [15] is reported as -11.3%. For the same compound, the Potency [3] was greater than 46 µM, the Potency [4] was “inactive” and the Potency [5] was “inactive”. The Potency [17] was “inactive”, the outcome [8] was “inactive” and the Potency [10] was “inactive”. The Potency [11] was “inactive”.

In the case of `COc1ccc(C(=O)N2CCC[C@@]3(CCN(Cc4cc(C(F)(F)F)cc(C(F)(F)F)c4)C3)C2)cc1`, the Potency [1] is reported as greater than 11.4 µM, the activity change, negative = inhibition [14] is reported as 16.8% and the Potency [13] is reported as “inactive”. It also gave an activity change, negative = inhibition [15] of -5.26%, an activity, negative = inhibition [16] of -1.38% and a Potency [3] greater than 46 µM. The Potency [4] was “inactive”, the Potency [5] was “inactive” and the Potency [17] was “inactive”. For the same compound, the outcome [8] was “inactive”, the Potency [10] was “inactive” and the Potency [11] was “inactive”. The Potency [12] was 55.5 µM (active).

With `COc1cccc(Nc2ncc3nc(-c4cccs4)c(=O)n(-c4ccccc4)c3n2)c1` the Potency [1] was greater than 11.4 µM, the activity change, negative = inhibition [14] was -24.2% and the Potency [13] was 3.16 µM (active). For the same compound, the activity change, negative = inhibition [15] was -15.6%, the activity, negative = inhibition [16] was 3.1% and the Potency [3] was greater than 46 µM. For the same compound, the Potency [4] was “inactive”, the Potency [5] was “inactive” and the Potency [17] was “inactive”. For the same compound, the Potency [7] was 35.5 µM (active), the outcome [8] was “inactive” and the Potency [9] was “inactive”. For the same compound, the Potency [10] was 70.6 µM (active) and the Potency [12] was “inactive”.

For `COc1ccccc1CNc1nc(-c2cccnc2)nc2ccccc12`, the Potency [1] was greater than 11.4 µM, the activity change, negative = inhibition [14] was -17.9% and the Potency [13] was 1 µM (active). The activity change, negative = inhibition [15] was -5.69%, the activity, negative = inhibition [16] was -25.3% and the Potency [3] was greater than 46 µM. For the same compound, the Potency [4] was “inactive”, the Potency [17] was “inactive” and the Potency [18] was 12.6 µM (active). For the same compound, the Potency [19] was 4.47 µM (active), the Potency [7] was “inactive” and the outcome [8] was “inactive”. The Potency [10] was “inactive” and the Potency [11] was “inactive”.
